High-throughput results as filed in PubChem BioAssay.
ELG1 genotox = induces genotoxicity in HEK293T cells with luciferase-tagged ELG1; HEK293T ELG1-luciferase reporter, luminescence, 16 h; Potency, µM (series often up to 46 µM), for the others: top-dose activity change, positive = activation, actives largely listed as activators; actives 1.3% (n = 330,000); note: % of control where 0% means no effect; nearly all actives have a fitted effect of over 60% in size
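Cells (2,000/well) expressing the ELG1-luciferase fusion are dosed by pin tool and kept 16 hr at 37 °C, 5% CO2. Signal comes from ONE-Glo luciferase reagent after 30 min at room temperature.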
SMN2 splice enh = enhancers of SMN2 splice variant expression. HEK293 SMN2-luciferase splicing reporter, luminescence, 30-36 h. Potency, µM (titrated, usually from 46.1 µM), for inactives: at the highest dose activity change, positive = activation, most hits filed as activators. actives 2.8% (n = 210,000); note: % of control where 0% means no effect; nearly all actives have a fitted effect of over 55% in size
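HEK293 cells carry an SMN2 […]–luciferase reporter in which exon 7 inclusion puts luciferase in frame. Cells were plated 10-12 h before compound addition, then incubated 30-36 h at 37C. ONE-Glo luminescence was read; sodium butyrate at 4.5 mM final served as control.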
Luc counter = counter-screen: inhibitors of Kinase-Glo firefly luciferase; Kinase-Glo luciferase, ATP luminescence, 8 min; Potency, µM (highest dose often 38.3 µM), for the others: top-dose activity change, negative = inhibition, hits mostly inhibitors; actives 0.28% (n = 200,000); note: % is set by controls: 0 for no effect and ±100 for the full control effect; nearly all actives have a fitted effect of over 60% in size
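Luminescence was the read-out, taken after 8-minute incubation at ambient temperature. Luciferase turned over luciferin with 10 uM ATP in imidazole pH 7.2 buffer containing KCl, MgCl2, Tween 20 and BSA.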
FLuc modulator = inhibits or activates purified firefly luciferase, miR-21 counter-screen; AID 588342; actives 6.9% (n = 360,000); purified FLuc, Km substrates, luminescence inhibition; Potency, µM (doses to about 57.5 µM), for inactives: top-dose activity change, negative = inhibition, usual class: inhibitors;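 note: plate controls were vehicle for no effect and reference inhibitor for full effect; nearly all actives have a fitted effect of over 55% in size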
Target sequence (P08659 whole entry, looked up): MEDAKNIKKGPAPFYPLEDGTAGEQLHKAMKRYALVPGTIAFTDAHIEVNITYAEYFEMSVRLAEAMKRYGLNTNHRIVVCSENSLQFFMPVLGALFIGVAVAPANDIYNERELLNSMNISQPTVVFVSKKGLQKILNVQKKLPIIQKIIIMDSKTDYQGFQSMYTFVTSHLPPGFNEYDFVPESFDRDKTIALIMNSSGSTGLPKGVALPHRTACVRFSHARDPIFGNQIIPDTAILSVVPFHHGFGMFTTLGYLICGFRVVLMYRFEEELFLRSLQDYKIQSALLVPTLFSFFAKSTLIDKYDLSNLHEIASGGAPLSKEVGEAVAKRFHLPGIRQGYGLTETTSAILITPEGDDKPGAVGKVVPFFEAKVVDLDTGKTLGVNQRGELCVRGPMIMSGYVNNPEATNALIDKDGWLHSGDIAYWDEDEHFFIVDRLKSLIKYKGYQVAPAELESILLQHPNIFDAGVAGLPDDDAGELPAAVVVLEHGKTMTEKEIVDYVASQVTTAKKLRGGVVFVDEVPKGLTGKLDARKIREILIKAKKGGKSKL
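Purified P. pyralis luciferase (10nM final) with 10uM D-luciferin and 10uM ATP (Km levels) in 50mM Tris acetate pH 7.5, 10mM Mg acetate, 0.01% Tween-20, 0.05% BSA; qHTS 6-point titration, ~60 µM downward; luminescence read.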
Rab9 promoter act = activates the Rab9 promoter; Potency, µM (doses to about 9.22 µM), without a hit: at the highest dose activation, negative = inhibition, usual class: activators; Huh7 Rab9 promoter-luciferase reporter, luminescence, 24 h; actives 2.8% (n = 320,000); AID 485297; note: % of control where 0% means no effect; nearly all actives have a fitted effect of over 60% in size
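Rab9 promoter-driven luciferase in stably transfected Huh7 cells; 1500 cells/well rested 2 h, exposed to compound in DMSO for 24 h at 37 °C, 5% CO2. Luminescence read 10 min after adding luciferase reagent at ambient temperature.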
NPC1 prom act = activators of NPC1 promoter | Huh7 NPC1 promoter luciferase reporter, 24 h | Potency, µM (series often up to 9.22 µM), for the others: top-dose activation, usual class: activators | actives 2.4% (n = 320,000); note: % of control where 0% means no effect; nearly all actives have a fitted effect of over 60% in size
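Huh7 cells stably carrying NPC1 promoter–luciferase, plated in Opti-MEM with 10% FBS for 2 h, were exposed to compound in DMSO for 24 h at 37 °C; luciferase reagent was added for 10 min and luminescence read.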
* hit, by the source's call. A selection: hits, their analogues and other compounds. The true share with any hit is near 7.5%. Calls come from the whole dose curve; as a rule, active = well fitted curve in the direction sought with a large enough effect; inconclusive = small, poorly fitted or top-dose-only effect, or another doubt; inactive = no such curve, though single readings can be large; an effect the other way counts as inactive or inconclusive. Potency is the fitted concentration of half-maximal effect.

`Cc1csc(C(C)N(C)C(=O)c2ccc(OC3CCN(Cc4ccccn4)CC3)cc2)n1` (stereo unspecified) gave ELG1 genotox -7.4%, FLuc modulator 0.6%, Rab9 promoter act -10.2% and NPC1 prom act -1.6%.
`COc1ccc(OC)c(/C=N/N=C(\N)c2nonc2N)c1` gave ELG1 genotox 1.4%, FLuc modulator inconclusive, Rab9 promoter act -2.7% and NPC1 prom act -0.6%.
Cn1cccc1C(=O)NC(=O)COC(=O)C12CC3CC(CC(O)(C3)C1)C2 was read as ELG1 genotox 9.2µM*, SMN2 splice enh 6.9%, Luc counter -16.8%, FLuc modulator 6.01µM*, Rab9 promoter act 17.4% and NPC1 prom act 13.8%.
For CN1CCSc2ccc(C(=O)Nc3ccc(Cl)cc3)cc21 the results were ELG1 genotox inconclusive, FLuc modulator inconclusive, Rab9 promoter act 3.55µM* and NPC1 prom act 2.82µM*.
For COc1ccc(/C(N)=N/OC(=O)COc2ccccc2Cl)cc1 the results were ELG1 genotox inconclusive, SMN2 splice enh inconclusive, Luc counter -7.4%, FLuc modulator 21.3µM*, Rab9 promoter act 11.0% and NPC1 prom act 6.8%.
`COc1ccc(-c2nsc(SCC(=O)Nc3cc(C)on3)n2)cc1` gave ELG1 genotox inconclusive, SMN2 splice enh -3.9%, Luc counter 0.7%, FLuc modulator 2.3%, Rab9 promoter act 12.4% and NPC1 prom act 1.4%.
CCCn1c(C)nc2c(NCCCN3CCCCC3C)nc(C)nc21 (stereo unspecified) was read as SMN2 splice enh 0.2% and Luc counter -2.2%.
`COc1ccc(N=C2NN=C(c3ccc4c(c3)OCCO4)CS2)cc1` gave ELG1 genotox 15.2%, SMN2 splice enh -11.5%, Luc counter 4.8%, FLuc modulator inconclusive, Rab9 promoter act 22.9% and NPC1 prom act -0.4%.
`COc1cccc(-c2cc(C(=O)NCc3ccccc3)[nH]n2)c1` gave FLuc modulator 21.3µM*.
Screening COc1cc(/C=C2\C(=O)ON=C2c2ccccc2)cc(Cl)c1O returned ELG1 genotox 0.5%, SMN2 splice enh 6.8%, Luc counter -9.4%, FLuc modulator 19µM*, Rab9 promoter act -11.5% and NPC1 prom act -6.5%.
`O=C(/C(=C/O)N=Nc1ccccc1Cl)c1ccccc1` gave ELG1 genotox -4.4%, SMN2 splice enh -26.9%, Luc counter -1.2%, FLuc modulator 21.3µM*, Rab9 promoter act -3.5% and NPC1 prom act 0.7%.
`O=C(O)c1ccccc1N/N=C/c1cc(Br)cc(Br)c1O` gave ELG1 genotox inconclusive, FLuc modulator 7.57µM*, Rab9 promoter act 1.41µM* and NPC1 prom act 1.58µM*.
COc1ccc(-c2noc(CSc3nc(N)cc(=O)[nH]3)n2)cc1 was read as ELG1 genotox -0.4%, FLuc modulator 21.3µM*, Rab9 promoter act -1.6% and NPC1 prom act 4.0%.
For COc1ccc(-c2cc(C(F)(F)F)nc(SCC(=O)NCCc3ccccc3)n2)cc1OC the results were SMN2 splice enh 16.1% and FLuc modulator 0.3%.
For Cc1ccc(-c2nc3ccccc3[nH]2)s1 the results were ELG1 genotox inconclusive, SMN2 splice enh 7.08µM*, Luc counter 12.6µM*, FLuc modulator 3.01µM*, Rab9 promoter act 0.631µM* and NPC1 prom act 1.58µM*.
For COc1ccccc1CCNC(=O)C(C)Sc1nc(-c2ccccc2)cc(C(F)(F)F)n1 (stereo unspecified) the results were SMN2 splice enh 1.6% and FLuc modulator 0.0%.
C/C(=N\NC(=O)c1cccc(Br)c1)c1ccccn1 was read as ELG1 genotox inconclusive, FLuc modulator 13.5µM*, Rab9 promoter act -22.4% and NPC1 prom act 5.6%.
